Reference: PubChem BioAssay (Tox21)
Records with an inconclusive call do not appear. A call without a number means that no potency is given here. Some structures have more than one record in an assay (separate samples or runs), and their calls can disagree. Active and inactive are the calls of the source. The call rests on the fitted dose curve; in most records, active means well fitted curve in the direction sought with a large enough effect in the repeat runs; inconclusive means weak or mixed curves; inactive means no such curve, though single readings can be large; an effect the other way counts as inactive or inconclusive.

Columns and labels:
[1] = biological target: Cytochrome P450 1A2 (Homo sapiens) (UniProt P05177); assay: Cytochrome P450 Family 1 Subfamily A Member 2 (CYP1A2) small molecule antagonists: luciferase reporter qHTS assay (AID 1671199); on activity change, negative = inhibition: series mostly up to about 120 µM
Chain of Cytochrome P450 1A2 (Homo sapiens) (P05177 whole entry, looked up): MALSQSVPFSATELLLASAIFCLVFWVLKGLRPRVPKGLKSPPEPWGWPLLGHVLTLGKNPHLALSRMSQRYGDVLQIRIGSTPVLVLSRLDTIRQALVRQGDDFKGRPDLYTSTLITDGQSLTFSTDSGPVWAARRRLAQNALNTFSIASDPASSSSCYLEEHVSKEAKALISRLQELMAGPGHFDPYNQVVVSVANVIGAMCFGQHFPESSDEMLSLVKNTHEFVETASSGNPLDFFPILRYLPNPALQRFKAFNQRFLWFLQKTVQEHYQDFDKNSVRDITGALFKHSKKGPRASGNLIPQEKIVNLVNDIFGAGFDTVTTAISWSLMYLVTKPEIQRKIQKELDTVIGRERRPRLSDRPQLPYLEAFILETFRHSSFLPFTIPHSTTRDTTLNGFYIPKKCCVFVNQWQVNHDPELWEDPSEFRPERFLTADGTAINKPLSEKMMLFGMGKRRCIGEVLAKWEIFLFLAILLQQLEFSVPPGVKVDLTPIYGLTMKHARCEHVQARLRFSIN
Outline: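 Compounds were incubated with CYP1A2 and a luminogenic proluciferin substrate for 10 min at room temperature before the reaction was started with NADPH regeneration solution. After 1 h, detection reagent was added and light output, proportional to CYP activity, was recorded.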

[2] = biological target: Voltage-gated inwardly rectifying potassium channel KCNH2 (Homo sapiens) (UniProt Q12809); assay: Human Ether-a-go-go-Related Gene (hERG) channel small molecule antagonists: fluorescence cell-based qHTS assay (AID 1671200);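 on activity change, negative = inhibition: hERG-expressing U2OS cells given a thallium stimulus after FluxOR II dye loading; series mostly up to about 77 µM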
Chain of Voltage-gated inwardly rectifying potassium channel KCNH2 (Homo sapiens) (Q12809 whole entry, looked up): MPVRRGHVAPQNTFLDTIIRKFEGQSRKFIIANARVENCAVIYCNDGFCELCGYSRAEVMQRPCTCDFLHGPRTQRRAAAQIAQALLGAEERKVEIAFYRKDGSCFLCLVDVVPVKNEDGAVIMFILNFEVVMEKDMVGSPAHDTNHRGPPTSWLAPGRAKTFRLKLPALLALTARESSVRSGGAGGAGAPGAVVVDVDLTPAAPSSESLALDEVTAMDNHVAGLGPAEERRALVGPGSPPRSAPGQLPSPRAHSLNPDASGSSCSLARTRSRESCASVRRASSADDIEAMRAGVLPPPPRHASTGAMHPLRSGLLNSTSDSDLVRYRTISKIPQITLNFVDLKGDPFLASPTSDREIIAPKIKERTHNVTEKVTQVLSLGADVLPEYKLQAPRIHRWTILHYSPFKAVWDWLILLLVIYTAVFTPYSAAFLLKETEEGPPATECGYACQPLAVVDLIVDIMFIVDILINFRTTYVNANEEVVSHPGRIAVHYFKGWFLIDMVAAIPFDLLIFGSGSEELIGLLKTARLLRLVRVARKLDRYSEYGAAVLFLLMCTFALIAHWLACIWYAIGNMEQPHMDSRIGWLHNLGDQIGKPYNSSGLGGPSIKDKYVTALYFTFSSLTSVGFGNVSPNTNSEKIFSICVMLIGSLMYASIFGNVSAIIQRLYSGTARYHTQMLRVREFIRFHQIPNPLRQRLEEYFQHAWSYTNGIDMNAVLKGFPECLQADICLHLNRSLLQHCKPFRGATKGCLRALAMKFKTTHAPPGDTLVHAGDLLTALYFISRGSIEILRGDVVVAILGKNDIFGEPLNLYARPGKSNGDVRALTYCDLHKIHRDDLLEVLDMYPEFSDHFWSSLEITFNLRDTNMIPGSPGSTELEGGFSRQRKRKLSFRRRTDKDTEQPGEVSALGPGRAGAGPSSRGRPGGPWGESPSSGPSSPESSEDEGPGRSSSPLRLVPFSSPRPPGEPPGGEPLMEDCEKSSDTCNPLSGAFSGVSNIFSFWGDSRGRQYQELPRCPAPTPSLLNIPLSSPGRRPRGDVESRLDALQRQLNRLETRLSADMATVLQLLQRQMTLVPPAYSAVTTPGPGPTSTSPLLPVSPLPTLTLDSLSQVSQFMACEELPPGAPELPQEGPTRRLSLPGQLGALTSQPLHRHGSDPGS
Outline: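 Cell line hERG-U2OS; dye FluxOR II, 1 h RT dark; Tl+ stimulus; ex 480/em 540 nm, read each second for 2 min.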

[3] = biological target: Cytochrome P450 3A4 (Homo sapiens) (UniProt P08684); assay: Cytochrome P450 Family 3 Subfamily A Member 4 (CYP3A4) small molecule antagonists: luciferase reporter qHTS assay (AID 1671201); on activity change, negative = inhibition: series mostly up to about 120 µM
Chain of Cytochrome P450 3A4 (Homo sapiens) (P08684 whole entry, looked up): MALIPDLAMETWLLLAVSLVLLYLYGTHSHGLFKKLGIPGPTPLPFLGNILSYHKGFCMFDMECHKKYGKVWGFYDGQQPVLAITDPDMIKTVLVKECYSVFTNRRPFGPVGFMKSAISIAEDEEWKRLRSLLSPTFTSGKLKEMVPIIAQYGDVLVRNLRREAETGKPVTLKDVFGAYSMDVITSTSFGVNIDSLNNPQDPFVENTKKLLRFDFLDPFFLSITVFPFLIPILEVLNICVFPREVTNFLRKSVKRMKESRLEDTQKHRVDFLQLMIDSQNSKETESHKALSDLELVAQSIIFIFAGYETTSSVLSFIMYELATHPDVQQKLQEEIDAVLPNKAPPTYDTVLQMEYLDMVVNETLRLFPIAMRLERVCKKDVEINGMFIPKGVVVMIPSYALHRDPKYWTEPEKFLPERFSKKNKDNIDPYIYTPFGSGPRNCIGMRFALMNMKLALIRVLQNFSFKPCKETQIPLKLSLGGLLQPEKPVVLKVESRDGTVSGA
Outline: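 Room-temperature assay throughout: 10 min compound–enzyme/substrate preincubation, 1 h reaction after NADPH regeneration solution, 20 min detection. Luciferin formed from proluciferin substrate is quantified by luminescence.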
Further: nearly all actives have a fitted effect of over 50% in size.
Potency means the concentration at half of the fitted maximal effect.

C/C=C/C(=O)C1=C(C)CCCC1(C)C was tested, and the Potency [1] was “inactive” and the Potency [2] was “inactive”.

CCOCOCC was tested, and the Potency [1] was “inactive” and the Potency [2] was “inactive”.

With C/C=C/C=N/NC(=O)c1ccncc1 the Potency [1] was “inactive” and the Potency [2] was “inactive”.

CC1=C(/C=C/C(C)=C/C=C/C(C)=C/C(=O)Nc2ccc(O)cc2)C(C)(C)CCC1 was tested, and the Potency [1] was 72.8 µM (active) and inactive and the Potency [2] was “inactive”.

CC=O was tested, and the Potency [1] was 37.2 µM (active) and the Potency [2] was 4.57 µM (active).

With O=Nc1ccc(NO)cc1 the Potency [1] was “inactive” and the Potency [2] was “inactive”.

CCc1cccc(CC)c1N(COC)C(=O)CS(=O)(=O)O was tested, and the Potency [1] was “inactive” and the Potency [2] was “inactive”.

With CN(C)c1ccc(N=NS(=O)(=O)O)cc1 the Potency [1] was 9.45 µM (active) and the Potency [2] was “inactive”.

Cc1ccc2ccc3cccc4ccc1c2c34 was tested, and the Potency [1] was 0.563 µM (active) and the Potency [2] was “inactive”.

For Cc1cccc(C)n1, the Potency [1] was 39.9 µM (active) and the Potency [2] was “inactive”.

In the case of CCCC(C)CCC(C)=O (configuration not stated), the Potency [1] is reported as “inactive” and the Potency [2] is reported as “inactive”.

In the case of C[n+]1c2cc(N)ccc2cc2ccc(N)cc21 (tested in a mixture with another compound), the Potency [1] is reported as 2.19 µM (active) and the Potency [2] is reported as “inactive”.

CCCSS/C(CCO)=C(\C)N(C=O)Cc1cnc(C)nc1N was tested, and the Potency [1] was “inactive” and the Potency [2] was 12 µM (active).

With O=C(Nc1ccc(Cl)c(Cl)c1)c1cc(Cl)cc(Cl)c1O the Potency [1] was 20 µM (active) and the Potency [2] was “inactive”.

Cc1cncc(C)c1 was tested, and the Potency [1] was “inactive” and the Potency [2] was “inactive”.

With CCC(C)c1cc([N+](=O)[O-])cc([N+](=O)[O-])c1OC(=O)OC(C)C (configuration not stated) the Potency [1] was 2.52 µM (active) and the Potency [2] was “inactive”.

Oc1cc2ccccc2cc1O was tested, and the Potency [1] was 31.7 µM (active) and the Potency [2] was “inactive”.

CN(C)c1ccc(N=Nc2ccccc2C(=O)O)cc1 was tested, and the Potency [1] was 25.2 µM (active) and the Potency [2] was “inactive”.

For CCN(CC)CCOc1ccc(C(O)(Cc2ccc(Cl)cc2)c2ccc(C)cc2)cc1 (configuration not stated), the Potency [1] was “inactive” and the Potency [2] was 1.34 µM (active).

With C/C=C/c1ccc(OC)c(OC)c1 the Potency [1] was 25.2 µM (active) and the Potency [2] was “inactive”.

With CCC1(c2cnc[nH]2)Cc2ccccc2C1 the Potency [1] was 8.12 µM (active) and the Potency [2] was “inactive”.

For C=CC(=C)CCC=C(C)C, the Potency [1] was “inactive” and the Potency [2] was “inactive”.

Cc1ccc(N)cc1O was tested, and the Potency [1] was 11.1 µM (active) and the Potency [2] was “inactive”.

With CC(=O)Oc1ccc(C2(c3ccc(OC(C)=O)cc3)C(=O)Nc3ccccc32)cc1 the Potency [1] was “inactive” and the Potency [2] was “inactive”.

In the case of CC(C(O)c1ccccc1)N(C)CCOC(c1ccccc1)c1ccccc1 (configuration not stated), the Potency [1] is reported as “inactive” and the Potency [2] is reported as 1.69 µM (active).

For CCCCCCCC(OC)OC, the Potency [1] was “inactive” and the Potency [2] was “inactive”.

In the case of O=C1OC(=O)c2ccc3c4c(ccc1c24)C(=O)OC3=O, the Potency [1] is reported as “inactive” and the Potency [2] is reported as “inactive”.

With CC(CN(C)C)CN1c2ccccc2CCc2ccccc21 (configuration not stated) the Potency [1] was “inactive” and the Potency [2] was 15.1 µM (active).

Nc1cc(Cl)c([N+](=O)[O-])cc1O was tested, and the Potency [1] was 19.9 µM (active) and the Potency [2] was “inactive”.

CCO[Si](CCCSSSSCCC[Si](OCC)(OCC)OCC)(OCC)OCC was tested, and the Potency [1] was 71.1 µM (active) and the Potency [2] was “inactive”.

For COc1cc(C(=O)NS(=O)(=O)c2ccccc2C)ccc1Cc1cn(C)c2ccc(NC(=O)OC3CCCC3)cc12, the Potency [1] was “inactive” and the Potency [2] was “inactive”.

For O=C1OC(=O)c2cccc3cccc1c23, the Potency [1] was 35.9 µM (active) and the Potency [2] was “inactive”.

In the case of CN1CCN(C2Cc3ccccc3Sc3ccc(Cl)cc32)CC1 (configuration not stated), the Potency [1] is reported as “inactive” and the Potency [2] is reported as 0.848 µM (active).

CC(C)c1cccc(C(C)C)c1N1C(=O)c2ccc(O)cc2C1=O was tested, and the Potency [1] was “inactive” and the Potency [2] was “inactive”.

With CCCCCCCOC(=O)c1ccccc1C(=O)OCCCCCCC the Potency [1] was 15.9 µM (active) and the Potency [2] was “inactive”.

With Clc1ccc(C(Cn2ccnc2)OCc2ccsc2Cl)c(Cl)c1 (configuration not stated) the Potency [1] was 4.56 µM (active) and the Potency [2] was 9.52 µM (active).

With COc1cc(C=C2CCC/C(=C\c3ccc(O)c(OC)c3)C2=O)ccc1O the Potency [1] was “inactive” and the Potency [2] was “inactive”.

With CN(C)CCN1CCOCC1 the Potency [1] was “inactive” and the Potency [2] was “inactive”.

With Cc1nc(Nc2ncc(C(=O)Nc3c(C)cccc3Cl)s2)cc(N2CCN(CCO)CC2)n1 the Potency [1] was “inactive” and the Potency [2] was “inactive”.

In the case of NC(=O)C(=O)N/N=C/c1ccc([N+](=O)[O-])o1, the Potency [1] is reported as “inactive”, the Potency [2] is reported as “inactive” and the Potency [3] is reported as “inactive”.

With Cc1cc(Nc2ccc(O)cc2)ccc1N the Potency [1] was 35.4 µM (active), the Potency [2] was “inactive” and the Potency [3] was 7.93 µM (active).

In the case of COC(=O)NCCC[Si](OC)(OC)OC, the Potency [1] is reported as “inactive”, the Potency [2] is reported as “inactive” and the Potency [3] is reported as 28.3 µM (active).

For OCCCc1cccnc1, the Potency [1] was “inactive”, the Potency [2] was “inactive” and the Potency [3] was 15.9 µM (active).

With OCCCCl the Potency [1] was “inactive”, the Potency [2] was “inactive” and the Potency [3] was “inactive”.

In the case of CCN(CC)CCNc1ccc(CO)c2sc3ccccc3c(=O)c12, the Potency [1] is reported as 0.512 µM (active), the Potency [2] is reported as 10.7 µM (active) and the Potency [3] is reported as “inactive”.

In the case of O=c1cccc[nH]1, the Potency [1] is reported as “inactive”, the Potency [2] is reported as “inactive” and the Potency [3] is reported as “inactive”.

For O=C=NCc1cccc(CN=C=O)c1, the activity change, negative = inhibition [1] was -18.9% [at 23.6 µM] (inactive), the activity change, negative = inhibition [2] was 0.993% [at 15.8 µM] (inactive) and the Potency [3] was 4.25 µM (active).
